Values joined by “and” are separate entries in the source; they are usually repeats but may differ in a detail not shown here. Identical values can stand only once. Records with an inconclusive call do not appear. Where a call stands in place of a potency, no number is given. Active and inactive are the calls of the source. Unless noted, calls follow the shape of the full dose curve.
Key:
[1] = biological target: Bile acid receptor (Homo sapiens) (UniProt Q96RI1); experiment: qHTS assay for small molecule antagonists of farnesoid X receptor signaling (AID 588526)
Bile acid receptor (Homo sapiens), sequence (Q96RI1 whole entry, looked up): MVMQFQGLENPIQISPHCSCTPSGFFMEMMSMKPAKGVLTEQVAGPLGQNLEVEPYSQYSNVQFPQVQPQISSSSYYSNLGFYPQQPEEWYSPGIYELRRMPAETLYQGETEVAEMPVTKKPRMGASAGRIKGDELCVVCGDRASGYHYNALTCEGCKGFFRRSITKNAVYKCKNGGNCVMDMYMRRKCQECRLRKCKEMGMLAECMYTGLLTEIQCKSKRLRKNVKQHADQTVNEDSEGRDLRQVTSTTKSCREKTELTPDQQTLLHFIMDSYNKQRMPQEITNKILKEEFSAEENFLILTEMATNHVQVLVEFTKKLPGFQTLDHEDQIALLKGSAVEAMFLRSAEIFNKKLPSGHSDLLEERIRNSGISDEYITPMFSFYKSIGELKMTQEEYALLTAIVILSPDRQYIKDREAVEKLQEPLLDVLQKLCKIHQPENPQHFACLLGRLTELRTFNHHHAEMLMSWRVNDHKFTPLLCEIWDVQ
Summary of the method: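 Concentration-response titrations were fitted to the Hill equation for half-maximal inhibition and maximal response, with data normalised to 50 uM chenodeoxycholic acid and DMSO control wells. Cells: FXR-UAS-bla HEK293T, dialyzed FBS.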

[2] = biological target: Glucocorticoid receptor (Homo sapiens) (UniProt P04150); experiment: qHTS assay for small molecule agonists of glucocorticoid receptor signaling (AID 588532; active = well fitted curve in the direction sought with a large enough effect in the signal ratio, with a control signal flat; the % refers to the signal ratio); settings: HeLa MMTV-bla, beta-lactamase ratio, agonist, 18 h; stronger effect = higher value; percent of dexamethasone control, DMSO zero
Glucocorticoid receptor (Homo sapiens), sequence (P04150 whole entry, looked up): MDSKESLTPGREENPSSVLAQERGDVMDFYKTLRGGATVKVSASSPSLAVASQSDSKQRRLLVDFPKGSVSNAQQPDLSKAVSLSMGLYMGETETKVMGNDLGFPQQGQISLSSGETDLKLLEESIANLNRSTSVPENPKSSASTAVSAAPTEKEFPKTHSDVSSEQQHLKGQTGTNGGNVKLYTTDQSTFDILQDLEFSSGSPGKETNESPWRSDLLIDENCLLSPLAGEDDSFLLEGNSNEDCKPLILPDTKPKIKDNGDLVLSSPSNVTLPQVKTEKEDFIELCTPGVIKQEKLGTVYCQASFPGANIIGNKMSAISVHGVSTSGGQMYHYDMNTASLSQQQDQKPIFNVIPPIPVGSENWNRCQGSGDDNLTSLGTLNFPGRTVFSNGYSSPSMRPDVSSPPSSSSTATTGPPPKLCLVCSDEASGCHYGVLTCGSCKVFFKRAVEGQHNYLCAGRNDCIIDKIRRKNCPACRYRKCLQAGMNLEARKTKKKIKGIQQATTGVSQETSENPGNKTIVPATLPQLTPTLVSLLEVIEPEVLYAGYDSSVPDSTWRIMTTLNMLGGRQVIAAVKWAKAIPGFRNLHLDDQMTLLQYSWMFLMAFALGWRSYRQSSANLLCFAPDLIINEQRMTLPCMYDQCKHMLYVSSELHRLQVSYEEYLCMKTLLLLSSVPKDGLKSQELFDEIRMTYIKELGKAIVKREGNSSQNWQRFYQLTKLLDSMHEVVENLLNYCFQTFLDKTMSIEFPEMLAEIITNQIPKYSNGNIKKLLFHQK
Summary of the method: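 Titration series, up to 92 uM, applied to GRE-bla HeLa cells for 18 h at 37 C. Detection by CCF4 FRET substrate after 2 h at RT.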

[3] = biological target: Glucocorticoid receptor (Homo sapiens) (UniProt P04150); experiment: qHTS assay for small molecule antagonists of glucocorticoid receptor signaling (AID 588533; active = well fitted inhibition curve with a large enough effect in the signal ratio, with a control signal flat, not every such curve was filed as active; the % refers to the signal ratio;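 also: cells stimulated with 2 nM dexamethasone as agonist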; also: potency is read from the fitted curve at half-maximal effect)
Summary of the method: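 Antagonist-mode qHTS: compound titrations added to GRE-bla HeLa cells, then dexamethasone 2 nM final; 18 h, 37 C. CCF4 FRET fluorescence normalized to dexamethasone and DMSO; IC50 from Hill fit.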

[4] = qHTS assay for small molecule antagonists of peroxisome proliferator-activated receptor delta signaling (AID 588535; active = well fitted inhibition curve with a large enough effect in the signal ratio, with a control signal flat, not every such curve was filed as active; the % refers to the signal ratio;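 as to max response: cells co-treated with a PPAR-delta agonist as stimulator during compound exposure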); settings: HEK293T PPARd-UAS-bla, beta-lactamase FRET ratio, 18 h; 460 nm channel
Summary of the method: (§1)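 Reporter: UAS-bla under PPAR-delta response element, HEK293T host. Medium: 2% charcoal/dextran FBS. Dosing: titration, 18 hrs, 37 C. Detection: CCF4, 2 hrs RT, 405 ex/460 and 530 em.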

[5] = biological target: Peroxisome proliferator-activated receptor delta (Homo sapiens) (UniProt Q03181); experiment: as above
Peroxisome proliferator-activated receptor delta (Homo sapiens), sequence (Q03181 whole entry, looked up): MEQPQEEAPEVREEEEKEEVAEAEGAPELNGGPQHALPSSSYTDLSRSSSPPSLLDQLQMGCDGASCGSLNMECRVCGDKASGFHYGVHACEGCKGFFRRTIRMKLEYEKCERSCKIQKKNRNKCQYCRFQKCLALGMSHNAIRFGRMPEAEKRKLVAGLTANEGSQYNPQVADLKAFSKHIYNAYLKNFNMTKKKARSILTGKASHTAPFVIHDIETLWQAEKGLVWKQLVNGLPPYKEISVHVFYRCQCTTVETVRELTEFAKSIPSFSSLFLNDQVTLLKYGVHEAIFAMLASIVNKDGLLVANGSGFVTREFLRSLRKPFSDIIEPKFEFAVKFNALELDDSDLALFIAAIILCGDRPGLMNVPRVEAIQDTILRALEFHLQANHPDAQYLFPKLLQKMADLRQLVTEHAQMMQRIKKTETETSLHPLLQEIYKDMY
Summary of the method: as §1

[6] = biological target: Vitamin D3 receptor (Homo sapiens) (UniProt P11473); experiment: qHTS assay for small molecule antagonists of vitamin D receptor signaling (AID 588541);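 also: receptor activated by calcitriol during compound treatment; series mostly up to about 77 µM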
Summary of the method: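 VDR-UAS-bla HEK293T cells (2000/well, 2% charcoal-stripped FBS) were treated with titrated compounds plus 1-alpha,25-dihydroxyvitamin D3 (50 nM or 3 nM final) for 16 h at 37 C. CCF4 beta-lactamase fluorescence was read; Hill fits gave IC50.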

[7] = biological target: Vitamin D3 receptor (Homo sapiens) (UniProt P11473); experiment: qHTS assay for small molecule agonists of vitamin D receptor signaling (AID 588543)
Summary of the method: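 qHTS in agonist mode: compound titrations stimulate a VDR-driven β-lactamase reporter in HEK293T cells over 16 h at 37 °C. Response normalized to 50 nM 1α,25-dihydroxyvitamin D3 = 100%, DMSO = 0%; Hill fitting gives EC50 and maximal response.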

[8] = biological target: Peroxisome proliferator-activated receptor gamma (Homo sapiens) (UniProt P37231); experiment: qHTS assay for small molecule agonists of peroxisome proliferator-activated receptor gamma signaling (AID 588536; active = well fitted curve in the direction sought with a large enough effect in the signal ratio, with a control signal flat, not every such curve was filed as active; the % refers to the signal ratio)
Peroxisome proliferator-activated receptor gamma (Homo sapiens), sequence (P37231 whole entry, looked up): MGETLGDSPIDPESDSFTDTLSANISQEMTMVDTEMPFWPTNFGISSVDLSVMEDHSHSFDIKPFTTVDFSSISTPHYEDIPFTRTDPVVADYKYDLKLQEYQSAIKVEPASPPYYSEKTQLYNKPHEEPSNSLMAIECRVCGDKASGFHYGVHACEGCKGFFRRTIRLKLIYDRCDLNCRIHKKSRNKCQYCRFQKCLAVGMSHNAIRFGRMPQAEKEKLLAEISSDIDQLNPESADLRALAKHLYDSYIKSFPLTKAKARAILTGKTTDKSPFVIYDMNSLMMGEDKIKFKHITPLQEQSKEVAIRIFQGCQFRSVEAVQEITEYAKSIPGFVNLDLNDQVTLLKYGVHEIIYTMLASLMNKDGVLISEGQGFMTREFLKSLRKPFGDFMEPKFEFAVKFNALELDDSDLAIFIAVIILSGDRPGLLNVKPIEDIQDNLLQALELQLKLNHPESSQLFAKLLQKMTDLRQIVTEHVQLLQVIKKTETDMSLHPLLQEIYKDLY
Summary of the method: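 Test agents, titrated, stimulated HEK293 UAS-bla cells overnight (16 h, 37 C). Substrate CCF4 was then added for two hours at room temperature before fluorescence reading.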

[9] = qHTS assay for small molecule agonists of retinoid X receptor alpha signaling (AID 588544); settings: HEK293T RXRa-UAS-bla, beta-lactamase reporter, 18 h; 530 nm emission
[10] = biological target: Retinoic acid receptor RXR-alpha (Homo sapiens) (UniProt P19793); experiment: as above
Retinoic acid receptor RXR-alpha (Homo sapiens), sequence (P19793 whole entry, looked up): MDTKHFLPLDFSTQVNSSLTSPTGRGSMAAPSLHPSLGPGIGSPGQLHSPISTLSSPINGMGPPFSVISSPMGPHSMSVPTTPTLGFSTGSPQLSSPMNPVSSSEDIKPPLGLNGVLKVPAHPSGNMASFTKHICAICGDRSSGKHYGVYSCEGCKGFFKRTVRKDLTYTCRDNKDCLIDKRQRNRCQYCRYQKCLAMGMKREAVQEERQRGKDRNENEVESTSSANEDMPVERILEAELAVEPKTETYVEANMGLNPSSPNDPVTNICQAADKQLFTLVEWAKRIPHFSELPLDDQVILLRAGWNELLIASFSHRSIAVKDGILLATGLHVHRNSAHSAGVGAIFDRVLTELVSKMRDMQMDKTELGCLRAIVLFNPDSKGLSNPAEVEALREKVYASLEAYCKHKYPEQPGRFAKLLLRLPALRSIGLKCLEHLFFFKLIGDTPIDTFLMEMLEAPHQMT

SMILES	outcome [1]	activation [2]	Potency [3]	max response [4]	outcome [5]	outcome [6]	outcome [7]	outcome [8]	max response [9]	outcome [10]
CC(C)OC(=O)C(C)(C)Oc1ccc(C(=O)c2ccc(Cl)cc2)cc1	inactive	0.14% (inactive)	inactive	43.3%	inactive	inactive	inactive			
CC/C(=C(\c1ccccc1)c1ccc(OCCN(C)C)cc1)c1ccccc1		5.77% (inactive) and -2.85% (inactive)	inactive							
CC(=O)c1ccc(S(=O)(=O)NC(=O)NC2CCCCC2)cc1	inactive	9.83% (inactive) and -7.15% (inactive)	inactive	3.83% and 9.27%	inactive	inactive	inactive	inactive	0.432% and 9.79%	inactive
O=c1cc(-c2ccc(O)cc2)oc2cc(O)cc(O)c12			31.6 µM (active)							
CCCCC1C(=O)N(c2ccccc2)N(c2ccccc2)C1=O	inactive	-0.201% (inactive) and -2.53% (inactive)	inactive					inactive	4.5% and 6.7%	inactive
CCn1cc(C(=O)O)c(=O)c2ccc(C)nc21	inactive					inactive	inactive	inactive		
O=c1cc(-c2ccccc2)oc2cc(O)cc(O)c12		-10.9% (inactive)								
CC(=O)N[C@@H](CS)C(=O)O	inactive		inactive	-4.28%	inactive	inactive		inactive	-10.9%	inactive
CC1=C(/C=C/C(C)=C/C=C/C(C)=C/C(=O)Nc2ccc(O)cc2)C(C)(C)CCC1							inactive			
O=C(O)c1cc(O)c2c(c1)C(=O)c1cccc(O)c1C2=O		1.5% (inactive)								
CC(=O)O[C@]1(C(C)=O)CC[C@H]2[C@@H]3C=C(Cl)C4=CC(=O)[C@@H]5C[C@@H]5[C@]4(C)[C@H]3CC[C@@]21C						inactive				
O=c1[nH]cnc2c1ncn2[C@H]1CC[C@@H](CO)O1		10.5% (inactive) and 6.23% (inactive)	inactive	45.2%	inactive			inactive	0.954% and -9.72%	inactive
O=c1c(O)c(-c2ccc(O)cc2)oc2cc(O)cc(O)c12	inactive	-2.66% (inactive) and -3.79% (inactive)		-17.2% and 39.5%	inactive				23%	inactive
O=C(O)Cc1cccc2ccccc12	inactive			10.6% and 0.107%	inactive	inactive	inactive		-5.32% and -9%	inactive
O=c1c(-c2ccc(O)cc2)coc2cc(O)ccc12	inactive	-8.98% (inactive) and -6.42% (inactive)	inactive	40.9% and 70.8%	inactive			inactive		
CCCNC(=O)NS(=O)(=O)c1ccc(Cl)cc1		0.922% (inactive) and 6.93% (inactive)	inactive	8.72%	inactive	inactive	inactive	inactive	2.79% and 10.5%	inactive
O=C(O)c1cc(-c2ccccc2)nc2ccccc12	inactive		inactive	54.7%	inactive		inactive		26.3%	inactive
CN(C)CCC(c1ccccc1)c1ccccn1 (centres undefined)		4.14% (inactive)		37.9%	inactive	inactive	inactive	inactive	-9.83%	inactive
O=C1NC(=O)C(c2ccccc2)(c2ccccc2)N1		-3.98% (inactive) and -0.765% (inactive) and -12.7% (inactive)	inactive	-66.4% and 31.2% and 54.5%	inactive			inactive	-1.34% and -8.57% and -15.1%	inactive

Source: PubChem BioAssay (NCATS)
